According to PubChem BioAssay (NCATS):
Active and inactive are the calls of the source. The rule behind the calls is not given here.

system: HIV-1 nucleocapsid protein NCp7 (binding to TG oligonucleotide); assay: HIV Nucleocapsid (AID 346); conditions: HIV-1 NC / fluorescein-TGTGTGTG probe, fluorescence polarization;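 note: potency is for inhibitors that block NC binding and lower polarization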
Outline: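 HIV-1 NC (100 nM) binding to fluorescein-labelled ssDNA TG4xF (10 nM) in Hepes pH 7.5, 250mM NaCl, 1uM ZnCl2, TCEP and 2-mercaptoethanol; compounds pin-transferred, 1 hr room temperature, fluorescence polarization read on CCD imager.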
Potency is the fitted concentration of half-maximal effect.

SMILES	Potency
COc1cccc(Nc2ncc3nc(-c4cccs4)c(=O)n(-c4ccccc4)c3n2)c1	6.57 µM (active)
N#CCCn1c(=O)c(-c2ccc(F)cc2)nc2cnc(N3CCOCC3)nc21	> 20 µM (inactive)
COCCn1c(=O)c(-c2cc(F)cc(F)c2)nc2cnc(N3CCN(C)CC3)nc21	> 20 µM (inactive)
COc1ccc(C(=O)N2CCC3(CC2)CN(Cc2ccc(C#N)cc2)C3)cc1	> 20 µM (inactive)
N#CCCn1c(=O)c(CCc2ccccc2)nc2cnc(OCc3ccccc3)nc21	> 20 µM (inactive)
Cn1cccc1C(=O)N1CCC2(CCN(C(=O)Nc3cccc(F)c3)CC2)CC1	> 20 µM (inactive)
CCNc1ncc2nc(-c3ccccc3)c(=O)n(CCc3ccccc3)c2n1	> 4 µM (inactive)
c1cn(-c2ccnc(-c3ccc4c(c3)OCO4)n2)cn1	> 20 µM (inactive)
COc1cccc(Cn2c(=O)cnc3cnc(Nc4cccc(OC)c4)nc32)c1	> 20 µM (inactive)
CC(=O)N1CCC2(CCCN(c3ccncc3)C2)CC1	> 20 µM (inactive)
CN1CCN(c2ncc3nc(CCc4ccccc4)c(=O)n(Cc4ccc(F)cc4)c3n2)CC1	> 20 µM (inactive)
CCNc1ncc2nc(-c3cc(F)cc(F)c3)c(=O)n(Cc3cccs3)c2n1	> 20 µM (inactive)
COc1cccc(Nc2ncc3ncc(=O)n(C[C@H]4CCCO4)c3n2)c1	> 20 µM (inactive)
Cn1c(=O)c(-c2ccccc2)nc2cnc(OCc3ccccc3)nc21	> 20 µM (inactive)
CN(Cc1ccco1)c1ncnc2ccc(-c3ccc4c(c3)OCO4)cc12	> 20 µM (inactive)
COc1ccccc1CCn1c(=O)c(-c2ccccc2)nc2cncnc21	> 20 µM (inactive)
Cc1nc2cnc(Oc3cccc(Cl)c3)nc2n(C[C@H]2CCCO2)c1=O	> 20 µM (inactive)
COc1ncc2nc(-c3cc(F)cc(F)c3)c(=O)n(-c3ccccc3)c2n1	> 20 µM (inactive)
CCNc1ncc2nc(-c3cc(F)cc(F)c3)c(=O)n(C[C@H]3CCCO3)c2n1	> 20 µM (inactive)
N#CCCn1c(=O)c(-c2ccc(Cl)cc2)nc2cnc(Oc3ccccc3)nc21	> 20 µM (inactive)

SMILES	Potency
COCCn1c(=O)c(-c2ccc(F)c(F)c2)nc2cncnc21	> 20 µM (inactive)
CN(Cc1ccco1)c1nc(-c2ccccc2C(F)(F)F)nc2ccccc12	> 20 µM (inactive)
CNc1nc(-c2ccccc2C(F)(F)F)nc2ccccc12	> 20 µM (inactive)
COc1ccc(C(=O)N2CCC3(CCN(Cc4ccccc4OC)CC3)CC2)cc1	> 20 µM (inactive)
COc1ncc2nc(-c3ccc(F)cc3)c(=O)n(CCC#N)c2n1	> 20 µM (inactive)
Cc1ccccc1-c1nc(NC2CC2)c2ccccc2n1	> 20 µM (inactive)
O=c1c(-c2ccccc2)nc2cnc(N3CCNCC3)nc2n1C1CC1	> 20 µM (inactive)
CN1CC[C@@]2(CCCN(C(=O)c3cccc(F)c3)C2)C1	> 20 µM (inactive)
CN(C)C(=O)c1ccc(-c2cncnc2NC2CCNCC2)cc1	> 20 µM (inactive)
Cn1c(=O)c(-c2ccc(Cl)cc2)nc2cnc(N3CCOCC3)nc21	> 20 µM (inactive)
O=C(c1csnn1)N1CCC2(CC1)CN(C(c1ccccc1)c1ccccc1)C2	> 20 µM (inactive)
COc1cccc(-c2ccc3ncnc(N(C)C)c3c2)c1	> 20 µM (inactive)
COC(=O)N1CCC2(CC1)CCN(c1ccccc1)CC2	> 20 µM (inactive)
CN1CCCC2(CCN(C(=O)c3cnccn3)CC2)C1	> 20 µM (inactive)
Cn1c(=O)c(-c2ccc(Cl)cc2)nc2cnc(Nc3ccccc3)nc21	> 20 µM (inactive)
O=C(c1cccc(F)c1)N1CCC2(CCCN(c3ncccn3)C2)CC1	> 20 µM (inactive)
O=c1c(-c2cccs2)nc2cncnc2n1-c1ccccc1	18.2 µM (inactive)
O=c1c(-c2cccs2)nc2cnc(N3CCNCC3)nc2n1-c1ccccc1	12.2 µM (inactive)
CN1CCN(c2ncc3nc(-c4ccccc4)c(=O)n(CCC#N)c3n2)CC1	> 20 µM (inactive)
COc1ccccc1CNc1ccnc(-c2ccccc2Cl)n1	> 20 µM (inactive)
